Among the data in PubChem BioAssay (NCI) are growth inhibition values, retold here.

About 79,000 compounds went through this panel and 15% of them were active in at least one assay; those are over-represented in the sample as a whole. Unmarked numbers belong to inactive results. Calls of active or inactive are those of the source. Cut-off read from the data, not from the text of the source: active = growth inhibition above about 70%; inactive = the rest.

Experiment [1] is described as follows: NCI Yeast Anticancer Drug Screen. Data for the rad50 strain (AID 155).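 Note: 0% = growth of vehicle-only cultures of the same strain.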 Particulars: S. cerevisiae rad50 strain growth inhibition, stronger effect = higher value. The procedure, abridged:
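Vehicle-treated cultures provide the reference for the growth inhibition reported for compound-exposed, repair-deficient yeast.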

Experiment [2] can be described thus: NCI Yeast Anticancer Drug Screen. Data for the mec2-1 strain (AID 157). Particulars: S. cerevisiae mec2-1 strain, stronger effect = higher value. The procedure, abridged:
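Each compound was tested on mec2-1 yeast, a strain altered in DNA damage repair or cell cycle control. Growth inhibition is reported relative to vehicle.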

Experiment [3] in a line: NCI Yeast Anticancer Drug Screen. Data for the sgs1 mgt1 strain (AID 161).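 Note: 0% = growth of cultures given vehicle only.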 The conditions noted are these: S. cerevisiae sgs1 mgt1 strain, stronger effect = higher value. The procedure, abridged:
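Test agents were incubated with a DNA-repair-mutant yeast strain. Growth was then read and compared against vehicle-treated controls.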

Experiment [4] is described as follows: NCI Yeast Anticancer Drug Screen. Data for the cln2 rad14 strain (AID 165).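 Note: 0% = growth equal to vehicle treated cultures.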 Particulars: S. cerevisiae cln2 rad14 strain, stronger effect = higher value. The procedure, abridged: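 Test compounds were added to cln2 rad14 yeast cultures; inhibition of growth was then determined by comparison with vehicle treatment.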
Experiment [5] in a line: NCI Yeast Anticancer Drug Screen. Data for the bub3 strain (AID 167). Particulars: S. cerevisiae bub3 mutant strain, stronger effect = higher value. Summed up: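 Mutant yeast screening strain plus compound; vehicle-treated cultures serve as the 0% inhibition reference.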
The nature of experiment [6]: NCI Yeast Anticancer Drug Screen. Data for the mlh1 rad18 strain (AID 175). The conditions noted are these: S. cerevisiae mlh1 rad18 strain growth inhibition, stronger effect = higher value. Summed up:
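Inhibition values reflect reduced growth of mutant yeast versus vehicle-treated controls following compound exposure; the mutations affect DNA damage repair.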

[7] abbreviates: at 5.0 µM (retest, dose inferred, filed as 0.5).
The mark [8] stands for this setting: at 50.0 µM (retest, dose inferred, filed as 5.0).

In the case of `CCC/C(=N\NC(=S)N1CCCCCC1)c1ccccn1`, the growth inhibition in experiment [1] (setting [7]) is 69%; in experiment [1] (setting [8]), 97% (active); in experiment [1] (at 50.0 µM) it was 90.3% (active); in experiment [2] (setting [7]), 77% (active); in experiment [2] (setting [8]) it was 97% (active); in experiment [2] (at 50.0 µM), 93.5% (active). Moreover, the growth inhibition was 72% (active) in experiment [3] (setting [7]); 97% (active) in experiment [3] (setting [8]); 90.9% (active) in experiment [3] (at 50.0 µM); 66% in experiment [4] (setting [7]); 97% (active) in experiment [4] (setting [8]); 91.7% (active) in experiment [4] (at 50.0 µM). In addition, the growth inhibition in experiment [5] (setting [7]) is 90% (active); in experiment [5] (setting [8]), 96% (active); in experiment [5] (at 50.0 µM) it was 90.7% (active); in experiment [6] (setting [7]), 82% (active); in experiment [6] (setting [8]), 96% (active); in experiment [6] (at 50.0 µM) it was 90.2% (active).
In the case of `Cc1ccnc(NC(c2ccccc2)c2ccc3cccnc3c2O)c1` (stereo not drawn), the growth inhibition is 0% in experiment [1] (setting [7]); 95% (active) in experiment [1] (setting [8]); 98.3% (active) in experiment [1] (at 50.0 µM); -5% in experiment [2] (setting [7]); 97% (active) in experiment [2] (setting [8]); 96.3% (active) in experiment [2] (at 50.0 µM). The growth inhibition is -3% in experiment [3] (setting [7]); 95% (active) in experiment [3] (setting [8]); 97.7% (active) in experiment [3] (at 50.0 µM); -7% in experiment [4] (setting [7]); 95% (active) in experiment [4] (setting [8]); 95.4% (active) in experiment [4] (at 50.0 µM). Also, the growth inhibition in experiment [5] (setting [7]) was -6%; in experiment [5] (setting [8]), 96% (active); in experiment [5] (at 50.0 µM), 98.7% (active); in experiment [6] (setting [7]) it was 6%; in experiment [6] (setting [8]), 95% (active); in experiment [6] (at 50.0 µM), 97.4% (active).
As to `Cc1cc(C(C)(CC(C)C)c2ccc(O)c(C)c2)ccc1O`, the growth inhibition in experiment [1] (setting [7]) was 99% (active); in experiment [1] (setting [8]) it was 99% (active); in experiment [1] (at 50.0 µM) it was 91.1% (active); in experiment [2] (setting [7]) it was 98% (active); in experiment [2] (setting [8]), 99% (active); in experiment [2] (at 50.0 µM), 93% (active). Moreover, the growth inhibition was 97% (active) in experiment [3] (setting [7]); 98% (active) in experiment [3] (setting [8]); 93.2% (active) in experiment [3] (at 50.0 µM); 68% in experiment [4] (setting [7]); 98% (active) in experiment [4] (setting [8]); 92.5% (active) in experiment [4] (at 50.0 µM). Further, the growth inhibition was 98% (active) in experiment [5] (setting [7]); 97% (active) in experiment [5] (setting [8]); 91.4% (active) in experiment [5] (at 50.0 µM); 100% (active) in experiment [6] (setting [7]); 100% (active) in experiment [6] (setting [8]); 91.3% (active) in experiment [6] (at 50.0 µM).
For `O=C(NCCN1CCN2Cc3[nH]c4ccccc4c3CC2C1)c1ccc(Cl)cc1` (stereo not drawn), the growth inhibition in experiment [1] (setting [7]) was 9%; in experiment [1] (setting [8]), 50%; in experiment [1] (at 50.0 µM), 51.6%; in experiment [2] (setting [7]) it was 10%; in experiment [2] (setting [8]) it was 40%; in experiment [2] (at 50.0 µM), 46.8%. The growth inhibition in experiment [3] (setting [7]) is 1%; in experiment [3] (setting [8]), 50%; in experiment [3] (at 50.0 µM) it was 61%; in experiment [4] (setting [7]), 27%; in experiment [4] (setting [8]), 72% (active); in experiment [4] (at 50.0 µM) it was 55.6%. Besides, the growth inhibition in experiment [5] (setting [7]) was 26%; in experiment [5] (setting [8]) it was 53%; in experiment [5] (at 50.0 µM) it was 50.5%; in experiment [6] (setting [7]), 8%; in experiment [6] (setting [8]), 60%; in experiment [6] (at 50.0 µM), 53.5%.
On to `NCCCSc1ccc(Br)cc1`, for which the growth inhibition in experiment [1] (setting [7]) was -10%; in experiment [1] (setting [8]) it was 13%; in experiment [1] (at 50.0 µM), 9.6%; in experiment [2] (setting [7]), -4%; in experiment [2] (setting [8]), -5%; in experiment [2] (at 50.0 µM) it was 34.3%. Besides, the growth inhibition was -4% in experiment [3] (setting [7]); 47% in experiment [3] (setting [8]); 20.1% in experiment [3] (at 50.0 µM); 0% in experiment [4] (setting [7]); 17% in experiment [4] (setting [8]); 35.1% in experiment [4] (at 50.0 µM). The growth inhibition in experiment [5] (setting [7]) was -22%; in experiment [5] (setting [8]), -21%; in experiment [5] (at 50.0 µM) it was 8.3%; in experiment [6] (setting [7]) it was -4%; in experiment [6] (setting [8]) it was 13%; in experiment [6] (at 50.0 µM) it was 8.5%.
Regarding `O=S=C(c1ccccc1)N(Cc1ccccc1)Cc1ccccc1`, the growth inhibition in experiment [1] (setting [7]) was -1%; in experiment [1] (setting [8]), 94% (active); in experiment [1] (at 50.0 µM), 96% (active); in experiment [2] (setting [7]), -1%; in experiment [2] (setting [8]), 95% (active); in experiment [2] (at 50.0 µM) it was 96.2% (active). In addition, the growth inhibition was 0% in experiment [3] (setting [7]); 98% (active) in experiment [3] (setting [8]); 96.7% (active) in experiment [3] (at 50.0 µM); 10% in experiment [4] (setting [7]); 90% (active) in experiment [4] (setting [8]); 69.7% in experiment [4] (at 50.0 µM). Moreover, the growth inhibition in experiment [5] (setting [7]) was 22%; in experiment [5] (setting [8]) it was 93% (active); in experiment [5] (at 50.0 µM) it was 96.8% (active); in experiment [6] (setting [7]), 1%; in experiment [6] (setting [8]), 95% (active); in experiment [6] (at 50.0 µM) it was 94.2% (active).
